# Columns and labels:
# Assay in all cases: DAPPL (digital affinity profiling via proximity ligation, sequencing); 10 mM Tris-HCl pH 7.5, 50 mM NaCl, 1 mM DTT, 4% glycerol, room temperature, 30 min; GST-TFs on glutathione beads, 16-mer random dsDNA library, 0.1% formaldehyde crosslink after washing; high values mean tight binding
# FEV = molecular target: T1, FEV (Homo sapiens, UniProt Q99581 1-238); details: protein: recombinant; tags: N-terminal GST; dsDNA, one strand shown
# T1 sequence: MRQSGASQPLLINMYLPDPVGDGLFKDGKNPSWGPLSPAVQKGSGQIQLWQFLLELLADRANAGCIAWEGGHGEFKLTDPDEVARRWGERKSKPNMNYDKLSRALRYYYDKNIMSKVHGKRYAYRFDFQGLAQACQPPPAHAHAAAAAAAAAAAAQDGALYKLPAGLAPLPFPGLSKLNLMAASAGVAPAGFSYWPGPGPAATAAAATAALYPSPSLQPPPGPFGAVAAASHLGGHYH
# How it was run: (§1)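 Pools of DNA-barcoded human transcription factors, expressed in yeast as GST fusions on glutathione beads and combined with a tag-only sample, were incubated with 200 nmole of a 16-mer random double-stranded DNA library. Incubation took 30 min at room temperature in Tris/NaCl/DTT/glycerol buffer and was followed by washing, 0.1% formaldehyde crosslinking, proximity ligation (BsaI/T4 ligase, 1 h, 37 °C), PCR amplification and sequencing on an Illumina NextSeq500. Binding signal is the ratio of a hexamer's read frequency for a factor to its frequency for the tag-only sample.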
# ETV5 = ETV5 (Homo sapiens, UniProt P41161 1-510); details: protein: recombinant; tags: N-terminal GST; dsDNA, one strand shown
# How it was run: as §1
# HSF1 = HSF1 (Homo sapiens, UniProt Q00613 1-529); details: protein: recombinant; tags: N-terminal GST; chain copies: 3; dsDNA, one strand shown
# How it was run: as §1
# SPIC = molecular target: T2, SPIC (Homo sapiens, UniProt Q8N5J4 1-248); details: protein: recombinant; tags: N-terminal GST; dsDNA, one strand shown
# T2 sequence: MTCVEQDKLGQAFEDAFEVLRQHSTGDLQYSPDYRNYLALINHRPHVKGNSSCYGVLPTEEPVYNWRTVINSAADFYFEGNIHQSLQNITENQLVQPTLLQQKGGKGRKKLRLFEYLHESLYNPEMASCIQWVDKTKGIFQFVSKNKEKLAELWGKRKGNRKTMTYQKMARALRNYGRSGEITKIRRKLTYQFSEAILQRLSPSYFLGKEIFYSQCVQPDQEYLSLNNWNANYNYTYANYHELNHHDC
# How it was run: as §1
# ELF4 = ELF4 (Homo sapiens, UniProt Q99607 1-663); details: protein: recombinant; tags: N-terminal GST; dsDNA, one strand shown
# How it was run: as §1
# ELK4 = molecular target: T3, ELK4 (Homo sapiens, UniProt P28324-2 1-405); details: protein: recombinant; tags: N-terminal GST; dsDNA, one strand shown
# T3 sequence: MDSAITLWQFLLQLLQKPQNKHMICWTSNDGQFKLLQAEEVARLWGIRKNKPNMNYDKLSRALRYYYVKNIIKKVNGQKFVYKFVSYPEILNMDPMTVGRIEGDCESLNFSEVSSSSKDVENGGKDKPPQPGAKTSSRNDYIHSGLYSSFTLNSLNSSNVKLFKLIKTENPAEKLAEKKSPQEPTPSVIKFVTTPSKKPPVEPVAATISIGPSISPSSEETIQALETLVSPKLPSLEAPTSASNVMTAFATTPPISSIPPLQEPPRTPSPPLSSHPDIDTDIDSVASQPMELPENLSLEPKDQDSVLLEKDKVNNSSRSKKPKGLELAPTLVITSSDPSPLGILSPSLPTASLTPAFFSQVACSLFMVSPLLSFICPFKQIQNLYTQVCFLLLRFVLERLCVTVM
# How it was run: as §1
# ETV2 = molecular target: T4, ETV2 (Homo sapiens, UniProt O00321 1-342); details: protein: recombinant; tags: N-terminal GST; dsDNA, one strand shown
# T4 sequence: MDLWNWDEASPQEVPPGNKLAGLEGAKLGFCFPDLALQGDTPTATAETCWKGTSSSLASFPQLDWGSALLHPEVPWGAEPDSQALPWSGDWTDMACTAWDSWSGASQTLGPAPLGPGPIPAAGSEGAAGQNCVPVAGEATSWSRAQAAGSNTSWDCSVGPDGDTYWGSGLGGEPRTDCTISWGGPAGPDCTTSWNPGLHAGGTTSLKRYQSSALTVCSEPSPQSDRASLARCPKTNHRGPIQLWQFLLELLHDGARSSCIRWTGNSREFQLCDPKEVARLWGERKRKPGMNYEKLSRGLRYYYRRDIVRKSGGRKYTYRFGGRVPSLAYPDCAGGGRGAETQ
# How it was run: as §1
# ELF3 = molecular target: T5, ELF3 (Homo sapiens, UniProt P78545 1-371); details: protein: recombinant; tags: N-terminal GST; dsDNA, one strand shown
# T5 sequence: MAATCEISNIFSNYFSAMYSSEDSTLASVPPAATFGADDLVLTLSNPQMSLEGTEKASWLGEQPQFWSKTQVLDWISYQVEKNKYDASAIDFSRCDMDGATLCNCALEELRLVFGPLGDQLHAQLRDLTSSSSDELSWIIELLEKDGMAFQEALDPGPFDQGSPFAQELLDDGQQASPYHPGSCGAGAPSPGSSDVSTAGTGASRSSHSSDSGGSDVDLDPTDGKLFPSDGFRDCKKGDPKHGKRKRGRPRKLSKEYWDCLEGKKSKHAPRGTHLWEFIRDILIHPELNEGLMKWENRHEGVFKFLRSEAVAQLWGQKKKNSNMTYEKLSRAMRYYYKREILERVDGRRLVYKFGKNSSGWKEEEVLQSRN
# How it was run: as §1
# CRX = CRX (Homo sapiens, UniProt O43186 1-299); details: protein: recombinant; tags: N-terminal GST; dsDNA, one strand shown
# How it was run: as §1
# ETV1 = ETV1 (Homo sapiens, UniProt P50549 1-477); details: protein: recombinant; tags: N-terminal GST; dsDNA, one strand shown
# How it was run: as §1
# ERF = molecular target: T6, ERF (Homo sapiens, UniProt P50548 1-548); details: protein: recombinant; tags: N-terminal GST; dsDNA, one strand shown
# T6 sequence: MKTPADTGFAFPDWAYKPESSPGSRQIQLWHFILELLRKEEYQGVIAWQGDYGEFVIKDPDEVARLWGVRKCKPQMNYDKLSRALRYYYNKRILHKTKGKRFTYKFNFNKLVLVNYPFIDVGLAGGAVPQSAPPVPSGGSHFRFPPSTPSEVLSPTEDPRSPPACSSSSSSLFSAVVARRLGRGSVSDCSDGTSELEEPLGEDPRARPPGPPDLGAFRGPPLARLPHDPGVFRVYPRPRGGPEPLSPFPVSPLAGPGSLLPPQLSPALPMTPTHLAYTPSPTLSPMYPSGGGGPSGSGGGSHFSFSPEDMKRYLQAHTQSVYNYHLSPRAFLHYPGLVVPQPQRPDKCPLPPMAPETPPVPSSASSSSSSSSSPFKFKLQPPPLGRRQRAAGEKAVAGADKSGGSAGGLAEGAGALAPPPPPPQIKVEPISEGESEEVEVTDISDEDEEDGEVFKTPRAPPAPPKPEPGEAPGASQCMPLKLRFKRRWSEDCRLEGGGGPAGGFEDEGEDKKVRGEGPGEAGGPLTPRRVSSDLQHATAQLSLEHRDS
# How it was run: as §1
# ETV3L = molecular target: T7, ETV3L (Homo sapiens, UniProt Q6ZN32 1-361); details: protein: recombinant; tags: N-terminal GST; dsDNA, one strand shown
# T7 sequence: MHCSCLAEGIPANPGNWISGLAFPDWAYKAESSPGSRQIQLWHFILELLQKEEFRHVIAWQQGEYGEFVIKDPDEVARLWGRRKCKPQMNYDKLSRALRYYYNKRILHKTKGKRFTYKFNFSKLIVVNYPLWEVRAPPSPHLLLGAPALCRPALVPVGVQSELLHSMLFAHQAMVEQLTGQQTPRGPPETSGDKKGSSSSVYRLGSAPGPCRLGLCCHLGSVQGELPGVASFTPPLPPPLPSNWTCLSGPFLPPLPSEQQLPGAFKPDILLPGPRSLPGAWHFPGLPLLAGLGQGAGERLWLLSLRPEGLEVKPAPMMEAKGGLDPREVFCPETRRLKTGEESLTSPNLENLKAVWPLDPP
# How it was run: as §1
# ETS2 = molecular target: T8, ETS2 (Homo sapiens, UniProt P15036 1-469); details: protein: recombinant; tags: N-terminal GST; dsDNA, one strand shown
# T8 sequence: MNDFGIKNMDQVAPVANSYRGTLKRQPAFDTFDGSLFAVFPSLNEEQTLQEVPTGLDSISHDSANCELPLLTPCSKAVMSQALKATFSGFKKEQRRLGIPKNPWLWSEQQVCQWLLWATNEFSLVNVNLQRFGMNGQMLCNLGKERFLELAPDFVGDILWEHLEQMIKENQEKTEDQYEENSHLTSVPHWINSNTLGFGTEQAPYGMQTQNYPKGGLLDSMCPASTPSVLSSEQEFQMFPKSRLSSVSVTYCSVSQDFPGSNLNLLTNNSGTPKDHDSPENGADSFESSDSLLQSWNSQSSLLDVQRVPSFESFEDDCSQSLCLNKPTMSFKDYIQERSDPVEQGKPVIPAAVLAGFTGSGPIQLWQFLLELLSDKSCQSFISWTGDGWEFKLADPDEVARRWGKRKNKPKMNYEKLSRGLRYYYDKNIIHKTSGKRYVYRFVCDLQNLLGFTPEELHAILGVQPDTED
# How it was run: as §1
# SPDEF = molecular target: T9, SPDEF (Homo sapiens, UniProt O95238 1-335); details: protein: recombinant; tags: N-terminal GST; dsDNA, one strand shown
# T9 sequence: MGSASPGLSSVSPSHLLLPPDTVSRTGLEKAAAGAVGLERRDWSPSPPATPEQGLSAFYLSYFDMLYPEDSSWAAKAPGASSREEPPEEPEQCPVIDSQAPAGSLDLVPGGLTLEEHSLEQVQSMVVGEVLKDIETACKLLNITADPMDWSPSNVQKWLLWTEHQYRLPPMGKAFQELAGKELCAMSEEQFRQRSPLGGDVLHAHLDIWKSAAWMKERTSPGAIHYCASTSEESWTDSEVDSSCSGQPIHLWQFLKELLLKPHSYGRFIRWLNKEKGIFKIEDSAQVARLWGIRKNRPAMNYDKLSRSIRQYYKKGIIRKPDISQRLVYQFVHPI
# How it was run: as §1
# ETV7 = molecular target: T10, ETV7 (Homo sapiens, UniProt Q9Y603 1-341); details: protein: recombinant; tags: N-terminal GST; dsDNA, one strand shown
# T10 sequence: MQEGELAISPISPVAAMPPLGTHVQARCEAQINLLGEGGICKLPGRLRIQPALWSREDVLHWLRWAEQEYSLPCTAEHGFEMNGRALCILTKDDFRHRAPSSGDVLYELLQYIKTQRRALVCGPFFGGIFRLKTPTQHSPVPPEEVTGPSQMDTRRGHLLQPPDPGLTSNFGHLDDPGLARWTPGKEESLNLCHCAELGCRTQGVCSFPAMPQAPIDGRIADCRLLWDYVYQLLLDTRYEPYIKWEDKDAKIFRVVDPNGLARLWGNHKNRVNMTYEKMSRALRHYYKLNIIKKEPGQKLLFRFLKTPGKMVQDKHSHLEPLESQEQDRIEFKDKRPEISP
# How it was run: as §1
# ELF5 = molecular target: T11, ELF5 (Homo sapiens, UniProt Q9UKW6-2 1-255); details: protein: recombinant; tags: N-terminal GST; dsDNA, one strand shown
# T11 sequence: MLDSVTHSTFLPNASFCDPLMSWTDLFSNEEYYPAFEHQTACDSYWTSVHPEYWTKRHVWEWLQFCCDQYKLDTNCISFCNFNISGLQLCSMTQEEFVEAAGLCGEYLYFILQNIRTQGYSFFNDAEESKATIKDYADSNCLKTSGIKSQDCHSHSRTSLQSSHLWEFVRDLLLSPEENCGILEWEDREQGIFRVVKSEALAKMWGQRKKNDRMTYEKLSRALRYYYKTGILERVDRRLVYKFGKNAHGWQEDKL
# How it was run: as §1
# ETV3 = molecular target: T12, ETV3 (Homo sapiens, UniProt P41162-2 1-143); details: protein: recombinant; tags: N-terminal GST; dsDNA, one strand shown
# T12 sequence: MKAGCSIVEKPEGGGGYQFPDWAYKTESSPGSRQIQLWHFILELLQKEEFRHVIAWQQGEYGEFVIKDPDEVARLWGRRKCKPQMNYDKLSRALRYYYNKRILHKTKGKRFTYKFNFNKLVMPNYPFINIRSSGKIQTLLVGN
# How it was run: as §1
# ETV6 = ETV6 (Homo sapiens, UniProt P41212 1-452); details: protein: recombinant; tags: N-terminal GST; dsDNA, one strand shown
# How it was run: as §1
# Sequence of HSF1 (Q00613 whole entry): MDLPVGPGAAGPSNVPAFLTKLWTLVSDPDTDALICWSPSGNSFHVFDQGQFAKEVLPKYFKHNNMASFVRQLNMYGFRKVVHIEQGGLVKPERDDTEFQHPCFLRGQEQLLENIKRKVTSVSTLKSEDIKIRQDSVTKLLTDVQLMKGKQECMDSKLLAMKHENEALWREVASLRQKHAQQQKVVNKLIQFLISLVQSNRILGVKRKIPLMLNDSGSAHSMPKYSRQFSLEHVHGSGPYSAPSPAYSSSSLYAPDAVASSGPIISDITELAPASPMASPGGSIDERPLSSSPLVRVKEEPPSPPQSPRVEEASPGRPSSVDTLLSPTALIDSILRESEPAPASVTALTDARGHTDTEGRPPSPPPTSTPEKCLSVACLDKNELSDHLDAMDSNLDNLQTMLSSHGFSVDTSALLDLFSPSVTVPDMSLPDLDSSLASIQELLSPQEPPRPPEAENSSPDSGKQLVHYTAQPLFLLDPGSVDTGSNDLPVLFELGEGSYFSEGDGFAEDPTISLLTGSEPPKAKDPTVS
# Sequence of ETV5 (P41161 whole entry): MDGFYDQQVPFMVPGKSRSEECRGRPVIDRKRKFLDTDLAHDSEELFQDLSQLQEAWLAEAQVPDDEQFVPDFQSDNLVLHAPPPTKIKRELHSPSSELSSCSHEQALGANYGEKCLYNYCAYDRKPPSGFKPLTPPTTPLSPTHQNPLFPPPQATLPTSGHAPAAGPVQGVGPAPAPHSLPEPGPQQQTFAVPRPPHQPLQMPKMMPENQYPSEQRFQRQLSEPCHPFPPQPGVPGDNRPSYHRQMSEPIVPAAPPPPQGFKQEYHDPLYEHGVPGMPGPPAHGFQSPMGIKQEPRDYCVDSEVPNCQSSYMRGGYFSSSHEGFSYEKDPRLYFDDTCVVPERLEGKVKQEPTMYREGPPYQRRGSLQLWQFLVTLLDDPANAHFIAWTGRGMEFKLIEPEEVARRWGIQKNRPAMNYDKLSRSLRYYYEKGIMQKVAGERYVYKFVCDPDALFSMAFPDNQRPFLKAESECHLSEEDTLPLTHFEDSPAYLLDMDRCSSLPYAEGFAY
# Sequence of ETV1 (P50549 whole entry): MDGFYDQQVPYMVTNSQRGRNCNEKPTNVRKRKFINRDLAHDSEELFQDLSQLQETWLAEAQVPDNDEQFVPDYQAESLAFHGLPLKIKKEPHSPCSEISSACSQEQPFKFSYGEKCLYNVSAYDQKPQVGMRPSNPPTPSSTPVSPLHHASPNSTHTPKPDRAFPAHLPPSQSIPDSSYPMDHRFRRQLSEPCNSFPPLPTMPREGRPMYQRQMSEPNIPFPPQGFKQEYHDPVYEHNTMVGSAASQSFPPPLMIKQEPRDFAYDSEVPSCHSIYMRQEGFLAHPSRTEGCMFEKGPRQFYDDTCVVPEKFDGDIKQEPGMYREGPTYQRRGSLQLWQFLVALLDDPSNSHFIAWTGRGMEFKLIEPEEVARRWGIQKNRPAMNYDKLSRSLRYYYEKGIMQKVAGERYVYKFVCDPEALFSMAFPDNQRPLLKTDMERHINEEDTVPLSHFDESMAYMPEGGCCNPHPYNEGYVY
# Sequence of ETV6 (P41212 whole entry): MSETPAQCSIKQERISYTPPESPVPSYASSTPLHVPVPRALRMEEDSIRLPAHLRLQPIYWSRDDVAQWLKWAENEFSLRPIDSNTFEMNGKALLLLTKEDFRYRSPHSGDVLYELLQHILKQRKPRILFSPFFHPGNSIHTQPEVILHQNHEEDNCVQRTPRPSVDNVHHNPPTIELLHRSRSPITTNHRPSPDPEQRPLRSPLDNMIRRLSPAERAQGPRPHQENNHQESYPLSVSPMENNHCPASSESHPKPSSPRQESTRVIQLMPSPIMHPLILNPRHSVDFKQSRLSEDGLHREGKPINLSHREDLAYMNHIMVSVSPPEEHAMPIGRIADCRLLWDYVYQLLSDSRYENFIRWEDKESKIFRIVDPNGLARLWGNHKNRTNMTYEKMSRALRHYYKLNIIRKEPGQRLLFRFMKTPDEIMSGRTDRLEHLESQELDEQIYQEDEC
# Sequence of CRX (O43186 whole entry): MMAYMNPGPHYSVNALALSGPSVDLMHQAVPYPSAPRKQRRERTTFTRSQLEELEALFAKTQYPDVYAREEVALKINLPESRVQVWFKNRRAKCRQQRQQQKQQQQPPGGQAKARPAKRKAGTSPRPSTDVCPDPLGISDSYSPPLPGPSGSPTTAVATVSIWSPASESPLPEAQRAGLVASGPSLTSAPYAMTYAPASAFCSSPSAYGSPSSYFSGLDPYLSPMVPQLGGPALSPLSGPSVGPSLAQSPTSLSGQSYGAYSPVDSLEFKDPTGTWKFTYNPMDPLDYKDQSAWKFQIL
# Sequence of ELF4 (Q99607 whole entry): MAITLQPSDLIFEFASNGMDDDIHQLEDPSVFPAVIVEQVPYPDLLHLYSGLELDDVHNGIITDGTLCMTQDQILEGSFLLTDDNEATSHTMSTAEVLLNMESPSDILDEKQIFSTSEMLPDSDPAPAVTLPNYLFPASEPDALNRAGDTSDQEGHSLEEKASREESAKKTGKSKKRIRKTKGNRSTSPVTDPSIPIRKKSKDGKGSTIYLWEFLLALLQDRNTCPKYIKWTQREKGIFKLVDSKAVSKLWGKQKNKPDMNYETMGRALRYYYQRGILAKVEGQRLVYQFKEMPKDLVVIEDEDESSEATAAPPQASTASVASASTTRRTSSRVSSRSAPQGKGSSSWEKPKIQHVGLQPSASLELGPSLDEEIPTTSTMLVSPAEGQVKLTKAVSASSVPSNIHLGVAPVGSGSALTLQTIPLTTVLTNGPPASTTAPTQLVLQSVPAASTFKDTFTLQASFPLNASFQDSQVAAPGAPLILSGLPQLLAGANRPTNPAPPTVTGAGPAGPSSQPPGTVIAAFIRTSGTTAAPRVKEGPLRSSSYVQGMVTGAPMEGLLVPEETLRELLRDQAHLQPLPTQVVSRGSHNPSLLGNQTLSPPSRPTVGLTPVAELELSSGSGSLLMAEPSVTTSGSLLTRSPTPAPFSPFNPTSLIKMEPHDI
sequence,measurement,setting,value
TGCTAA,binding signal,FEV,"1.29 fold enrichment (6-mer frequency, TF over GST control)"
same,binding signal,ETV5,"1.29 fold enrichment (6-mer frequency, TF over GST control)"
same,binding signal,HSF1,"1.32 fold enrichment (6-mer frequency, TF over GST control)"
same,binding signal,SPIC,"1.26 fold enrichment (6-mer frequency, TF over GST control)"
same,binding signal,ELF4,"1.28 fold enrichment (6-mer frequency, TF over GST control)"
same,binding signal,ELK4,"1.42 fold enrichment (6-mer frequency, TF over GST control)"
same,binding signal,ETV2,"1.24 fold enrichment (6-mer frequency, TF over GST control)"
same,binding signal,ELF3,"1.15 fold enrichment (6-mer frequency, TF over GST control)"
same,binding signal,CRX,"1.8 fold enrichment (6-mer frequency, TF over GST control)"
same,binding signal,ETV1,"1.39 fold enrichment (6-mer frequency, TF over GST control)"
same,binding signal,ERF,"1.13 fold enrichment (6-mer frequency, TF over GST control)"
same,binding signal,ETV3L,"1.25 fold enrichment (6-mer frequency, TF over GST control)"
same,binding signal,ETS2,"1.34 fold enrichment (6-mer frequency, TF over GST control)"
same,binding signal,SPDEF,"1.32 fold enrichment (6-mer frequency, TF over GST control)"
same,binding signal,ETV7,"1.28 fold enrichment (6-mer frequency, TF over GST control)"
same,binding signal,ELF5,"1.25 fold enrichment (6-mer frequency, TF over GST control)"
same,binding signal,ETV3,"1.22 fold enrichment (6-mer frequency, TF over GST control)"
same,binding signal,ETV6,"1.29 fold enrichment (6-mer frequency, TF over GST control)"
